For 40 compounds, Potency results are on record in PubChem BioAssay (Tox21).

Records with an inconclusive call do not appear. Where a call stands in place of a potency, no number is given. Some compounds were tested as several samples or in several runs, with calls that do not always agree. Calls of active or inactive are those of the source. Calls follow the shape of the dose curve; as a rule, active = well fitted activation curve with a large enough effect in the repeat runs; inconclusive = weak or mixed curves; inactive = flat fitted curve, though single readings scatter.
Potency is read from the fitted curve at half-maximal effect.

A short description of this experiment: Caspase-3/7 induction in HepG2 cells by small molecules, qHTS assay (AID 1346978). Also: nearly all actives have a fitted effect of over 15% in size. To be noted: HepG2 caspase-3/7 activation, Caspase-Glo luminescence, 17 h; series mostly up to 92.4 µM. The text has this:
National Center for Advancing Translational Sciences [NCATS] NIH Chemical Genomics Center [NCGC] U.S. Environmental Protection Agency [EPA] National Institutes of Environmental Health Sciences [NIEHS] National Toxicology Program [NTP] Assay overview: Apoptosis is a process of programmed cell death and plays a central role in the development of multicellular organisms. It is a highly regulated process and induces cell death by activating caspases, which are the members of cysteine aspartic acid-specific protease (caspase) family. Caspases involved in apoptosis are classified by their mechanism of action as initiator caspases (caspase-2, -8, -9 and -10) and executioner caspases (caspase-3, -6, and -7). Inhibition of apoptosis results in number of cancers, autoimmune diseases, inflammatory diseases and viral infection. To identify small molecule compounds that induce apoptosis, a homogeneous, luminescent Caspase-Glo 3/7 assay was used. Wild type HepG2 cells were used to screen Tox21 libraries for identifying caspase-3/7 activity inducers.
Assay Protocol Summary: HepG2 cells were dispensed at 2,000 per well in 5uL of culture medium into white solid bottom 1536-well plates (Corning Life Sciences, Corning, NY) using a Multidrop Combi (Thermo Scientific, Waltham, MA) dispenser. The assay plates were incubated at 37 C and 5% CO2 for 5hr, and then 23nL of compounds dissolved in DMSO and positive control were transferred using a Pintool station (Wako, San Diego, CA). The assay plates were incubated at 37C and 5% CO2 for 17hr. For caspase-3/7 activity read, 4uL of Caspase-Glo 3/7 reagent (Promega Corporation, Madison, WI) was added to each well of the assay plates using Flying Reagent Dispenser (FRD, Aurora Discovery, San Diego, CA) and incubated the assay plates at room temperature for 30min. The luminescence signal was quantified using a ViewLux plate reader (Perkin Elmer, Shelton, CT).
In general terms: Quantitative high-throughput screening tests each substance at several concentrations.
`Cc1ccc(C(C)(C)C)cc1`: the Potency result was “inactive”.
The value for `CC(C)[N+](C)(CCOC(=O)C1c2ccccc2Oc2ccccc21)C(C)C` was “inactive”; that for `CN(C)C` was “inactive”; that for `CC(C)(Oc1ccc(Cl)cc1)C(=O)O` was “inactive”.
In the case of `CC/C(=C(/CC)c1ccc(O)cc1)c1ccc(O)cc1`, the Potency entry was “inactive”.
With `Cc1ccc2c(c1)C(=O)OC2=O` the entry was “inactive”; with `OCCNCCO`, “inactive”.
Consider `CCC/C=C/C=O`, for which the Potency entry is “inactive”.
With `C=CC(C)(O)CCC=C(C)C` (stereo not given), the Potency result was “inactive”.
For `CCC(=O)O[C@H]1[C@H](O[C@@H]2[C@@H](C)[C@H](O[C@H]3C[C@@](C)(OC)[C@@H](O)[C@H](C)O3)[C@@H](C)C(=O)O[C@H](CC)[C@@](C)(O)[C@H](O)[C@@H](C)C(=O)[C@H](C)C[C@@]2(C)O)O[C@H](C)C[C@@H]1N(C)C`, the Potency result is “inactive”.
The value for `O=C(O)CCCCCCCCCCCC(=O)O` was “inactive”.
Take `CC1(C)O[C@@H]2C[C@H]3[C@@H]4C[C@H](F)C5=CC(=O)C=C[C@]5(C)[C@@]4(F)[C@@H](O)C[C@]3(C)[C@]2(C(=O)CO)O1`: the Potency result is “inactive”.
With `C[C@]12C=CC(=O)C=C1CC[C@H]1[C@@H]3C[C@@H](O)[C@](O)(C(=O)CO)[C@@]3(C)C[C@H](O)[C@@]12F` the entry was “inactive”; with `C[C@]12CC[C@@H]3c4ccc(O)cc4CC[C@H]3[C@@H]1CC[C@H]2O`, 11.1 µM (active); with `C=CCCCCCCCCCC`, “inactive”.
On to `O=Cc1ccccc1C=O`, for which the Potency is 48.6 µM (active) and inactive.
Take `CCc1cccc2c3c([nH]c12)C(CC)(CC(=O)O)OCC3` (stereo not given): the Potency result was “inactive”.
The value for `O=C(O)c1cc(=O)[nH]c(=O)[nH]1` was “inactive”; that for `c1ccc2c(c1)ccc1ncccc12` was “inactive”; that for `NCCS(=O)(=O)O` was “inactive”.
The value for `CC1(C)OC(=O)NC1=O` was “inactive”; that for `C/C=C/C(=O)N(CC)c1ccccc1C` was “inactive”; that for `CC(=O)[C@H]1CC[C@H]2[C@@H]3CC=C4C[C@@H](O)CC[C@]4(C)[C@H]3CC[C@]12C` was “inactive”.
As for `[O-]/[N+](=N\O)c1ccccc1`, the Potency result is “inactive”.
As for `CCO[Si](CCCNC(N)=O)(OCC)OCC`, the Potency result is “inactive”.
As for `[Na+]`, the Potency result was “inactive”.
For `CC(=O)Nc1ccc2c(c1)Cc1cc(NC(C)=O)ccc1-2`, the Potency entry was “inactive”.
With `O=C(O)c1ccc(O)cc1` the entry was “inactive”; with `IC(I)I`, “inactive”; with `ClC/C=C/CCl`, “inactive”.
`c1ccc2c(c1)ccc1cc3c(ccc4ccccc43)cc12`: the Potency result is “inactive”.
Regarding `CCC(Cc1c(I)cc(I)c(N)c1I)C(=O)O` (stereo not given), the Potency result is “inactive”.
In the case of `CC(=O)Oc1ccc(C(c2ccc(OC(C)=O)cc2)c2ccccn2)cc1`, the Potency entry is “inactive”.
The value for `COc1ccc(-c2coc3cc(O)cc(O)c3c2=O)cc1` was “inactive”; that for `Nc1cc(Cl)c(N)c(Cl)c1` was “inactive”.
With `CC/C=C\C/C=C\C/C=C\CCCCCCCC(=O)O` the entry was “inactive”; with `Cc1ccc(C)c(O)c1`, “inactive”; with `CCCCCCCC/C=C\CCCCCCCC(=O)O`, “inactive”.
With `NCCOCCO` the entry was “inactive”.
Take `O=C(O)CCCC(=O)O`: the Potency entry is “inactive”.
